Results reported in the supplement of paper PMC10849652.
Of roughly 8,800 targets only a part is listed; those with a hit were picked by preference. About 0.5% of all pairs of compound and target were hits. Unmarked numbers belong to inactive results.

Tests used:
Assay in all cases: log2 fold change, soluble protein after heating vs DMSO (PISA); higher = thermal stabilisation; K562 lysate, 10 uM; active = over 0.2 and 3.5 SD of the protein, either way, in both replicates (recomputed)
lapatinib = compound: CS(=O)(=O)CCNCc1ccc(-c2ccc3ncnc(Nc4ccc(OCc5cccc(F)c5)c(Cl)c4)c3c2)o1 [lapatinib]
Summary of the method: (§1)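 A 30 min treatment with 10 μM compound was applied to crude K562 extract at 1 mg/mL protein in PBS pH 7.4 with 1 mM MgCl2. Heating for 3 min spanned 48°C-58°C, after which aliquots were pooled, adjusted to 0.5% NP-40 at 4°C and spun at 21,000xg for 90 min. TMTpro 16plex LC-MS/MS of the supernatant, with channel sums equalised, gave values recorded as log-two fold change in thermal stability against solvent controls, from duplicates.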

pictilisib = compound: CS(=O)(=O)N1CCN(Cc2cc3nc(-c4cccc5[nH]ncc45)nc(N4CCOCC4)c3s2)CC1 [pictilisib]
Summary of the method: as §1

crizotinib = compound: C[C@@H](Oc1cc(-c2cnn(C3CCNCC3)c2)cnc1N)c1c(Cl)ccc(F)c1Cl [crizotinib]
Summary of the method: as §1

[1] = compound: C[C@H](C1=CC=C(C=C1)C(=O)NC2=C3C=CNC3=NC=C2)N
Summary of the method: as §1

duvelisib = compound: C[C@H](Nc1ncnc2nc[nH]c12)c1cc2cccc(Cl)c2c(=O)n1-c1ccccc1 [duvelisib]
Summary of the method: as §1

gandotinib = compound: Cc1cc(Nc2cc(CN3CCOCC3)c3nc(C)c(Cc4ccc(Cl)cc4F)n3n2)n[nH]1 [gandotinib]
Summary of the method: as §1

tozasertib = compound: Cc1cc(Nc2cc(N3CCN(C)CC3)nc(Sc3ccc(NC(=O)C4CC4)cc3)n2)n[nH]1 [tozasertib]
Summary of the method: as §1

doramapimod = compound: Cc1ccc(-n2nc(C(C)(C)C)cc2NC(=O)Nc2ccc(OCCN3CCOCC3)c3ccccc23)cc1 [doramapimod]
Summary of the method: as §1

bafetinib = compound: Cc1ccc(NC(=O)c2ccc(CN3CC[C@H](N(C)C)C3)c(C(F)(F)F)c2)cc1Nc1nccc(-c2cncnc2)n1 [bafetinib]
Summary of the method: as §1

[2] = compound: Cc1cccc(CC(=O)N2CCc3c2ccc(-c2cn(C)c4ncnc(N)c24)c3F)n1
Summary of the method: as §1

nilotinib = compound: Cc1cn(-c2cc(NC(=O)c3ccc(C)c(Nc4nccc(-c5cccnc5)n4)c3)cc(C(F)(F)F)c2)cn1 [nilotinib]
Summary of the method: as §1

[3] = compound: Cc1nc(Nc2n[nH]c3c2CN(C(=O)N[C@H](CN(C)C)c2ccccc2)C3(C)C)c2sccc2n1
Summary of the method: as §1

dasatinib = compound: Cc1nc(Nc2ncc(C(=O)Nc3c(C)cccc3Cl)s2)cc(N2CCN(CCO)CC2)n1 [dasatinib]
Summary of the method: as §1

[4] = compound: Cc1ncc(-c2ccnc(Nc3ccc(S(C)(=O)=O)cc3)n2)n1C(C)C
Summary of the method: as §1

[5] = compound: Cn1cc(-c2ccc3c(c2)CCN3C(=O)Cc2cccc(C(F)(F)F)c2)c2c(N)ncnc21
Summary of the method: as §1

quisinostat = compound: Cn1cc(CNCC2CCN(c3ncc(C(=O)NO)cn3)CC2)c2ccccc21 [quisinostat]
Summary of the method: as §1

tipifarnib = compound: Cn1cncc1[C@@](N)(c1ccc(Cl)cc1)c1ccc2c(c1)c(-c1cccc(Cl)c1)cc(=O)n2C [tipifarnib]
Summary of the method: as §1

[6] = compound: NC(=O)Nc1cc(-c2cccc(F)c2)sc1C(=O)N[C@H]1CCCNC1
Summary of the method: as §1

[7] = compound: NC(=O)c1cnc(N[C@@H]2CCCC[C@@H]2N)nc1Nc1cccc(-n2nccn2)c1
Summary of the method: as §1

[8] = compound: NC1(c2ccc(-c3nc4ccn5c(=O)[nH]nc5c4cc3-c3ccccc3)cc2)CCC1
Summary of the method: as §1

Sequence of UniProt Q9P253 (Q9P253 whole entry, looked up): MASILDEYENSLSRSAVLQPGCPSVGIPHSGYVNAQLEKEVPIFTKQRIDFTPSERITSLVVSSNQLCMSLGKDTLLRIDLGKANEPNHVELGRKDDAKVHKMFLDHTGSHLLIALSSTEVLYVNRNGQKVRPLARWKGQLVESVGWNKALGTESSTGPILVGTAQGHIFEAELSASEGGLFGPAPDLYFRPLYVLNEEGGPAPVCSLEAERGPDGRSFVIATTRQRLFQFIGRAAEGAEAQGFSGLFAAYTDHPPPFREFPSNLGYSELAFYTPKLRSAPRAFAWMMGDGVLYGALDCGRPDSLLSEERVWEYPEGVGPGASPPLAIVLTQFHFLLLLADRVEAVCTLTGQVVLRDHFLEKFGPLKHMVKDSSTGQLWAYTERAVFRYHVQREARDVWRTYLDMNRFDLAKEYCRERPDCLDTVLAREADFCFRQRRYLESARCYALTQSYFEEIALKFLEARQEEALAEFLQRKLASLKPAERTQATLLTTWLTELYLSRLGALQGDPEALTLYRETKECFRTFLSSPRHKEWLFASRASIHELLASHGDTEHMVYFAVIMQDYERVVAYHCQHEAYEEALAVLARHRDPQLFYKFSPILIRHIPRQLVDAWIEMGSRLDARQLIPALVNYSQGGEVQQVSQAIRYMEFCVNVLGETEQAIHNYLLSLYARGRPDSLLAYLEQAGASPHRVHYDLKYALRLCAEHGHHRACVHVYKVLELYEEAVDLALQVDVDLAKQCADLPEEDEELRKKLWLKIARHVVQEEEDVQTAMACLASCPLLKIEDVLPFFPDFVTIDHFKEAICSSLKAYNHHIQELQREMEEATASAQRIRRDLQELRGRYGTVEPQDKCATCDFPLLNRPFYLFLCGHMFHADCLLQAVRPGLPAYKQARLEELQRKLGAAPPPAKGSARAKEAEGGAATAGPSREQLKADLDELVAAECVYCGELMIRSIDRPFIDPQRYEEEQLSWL
Sequence of UniProt P15498 (P15498 whole entry, looked up): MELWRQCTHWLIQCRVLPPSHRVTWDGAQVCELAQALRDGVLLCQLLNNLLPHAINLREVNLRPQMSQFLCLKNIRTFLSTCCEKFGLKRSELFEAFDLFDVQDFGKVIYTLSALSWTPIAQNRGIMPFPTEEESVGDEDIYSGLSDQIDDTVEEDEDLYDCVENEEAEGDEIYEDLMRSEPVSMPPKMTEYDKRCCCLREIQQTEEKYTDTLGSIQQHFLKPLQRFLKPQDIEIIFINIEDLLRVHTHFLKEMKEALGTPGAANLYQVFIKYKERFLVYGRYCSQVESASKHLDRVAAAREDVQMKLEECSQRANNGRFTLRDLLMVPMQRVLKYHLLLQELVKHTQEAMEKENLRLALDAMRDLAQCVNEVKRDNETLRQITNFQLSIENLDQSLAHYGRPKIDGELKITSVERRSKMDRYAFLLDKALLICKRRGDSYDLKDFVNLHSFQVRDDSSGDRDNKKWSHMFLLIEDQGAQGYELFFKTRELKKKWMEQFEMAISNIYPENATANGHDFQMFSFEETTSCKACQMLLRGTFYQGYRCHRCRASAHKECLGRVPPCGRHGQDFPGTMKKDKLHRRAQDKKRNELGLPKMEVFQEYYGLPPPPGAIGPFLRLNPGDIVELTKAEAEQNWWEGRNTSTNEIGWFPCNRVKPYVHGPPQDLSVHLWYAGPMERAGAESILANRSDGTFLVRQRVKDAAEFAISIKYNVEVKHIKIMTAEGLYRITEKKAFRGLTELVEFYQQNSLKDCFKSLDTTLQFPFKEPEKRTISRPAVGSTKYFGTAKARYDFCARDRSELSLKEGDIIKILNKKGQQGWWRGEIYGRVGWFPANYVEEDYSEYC
Sequence of UniProt Q9NWK9 (Q9NWK9 whole entry, looked up): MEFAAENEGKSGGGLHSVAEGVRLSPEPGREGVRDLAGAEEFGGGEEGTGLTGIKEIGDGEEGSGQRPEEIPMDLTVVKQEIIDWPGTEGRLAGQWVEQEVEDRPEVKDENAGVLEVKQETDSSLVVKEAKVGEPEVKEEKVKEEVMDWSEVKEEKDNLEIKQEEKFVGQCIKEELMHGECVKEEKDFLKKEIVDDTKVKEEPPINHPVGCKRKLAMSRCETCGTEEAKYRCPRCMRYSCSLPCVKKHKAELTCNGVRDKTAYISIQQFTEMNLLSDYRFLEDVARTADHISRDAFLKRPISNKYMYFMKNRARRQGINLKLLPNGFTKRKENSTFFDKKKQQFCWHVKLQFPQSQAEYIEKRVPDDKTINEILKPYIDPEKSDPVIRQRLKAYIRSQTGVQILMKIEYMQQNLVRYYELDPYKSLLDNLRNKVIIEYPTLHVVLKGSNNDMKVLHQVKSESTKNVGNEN
Sequence of UniProt P04004 (P04004 whole entry, looked up): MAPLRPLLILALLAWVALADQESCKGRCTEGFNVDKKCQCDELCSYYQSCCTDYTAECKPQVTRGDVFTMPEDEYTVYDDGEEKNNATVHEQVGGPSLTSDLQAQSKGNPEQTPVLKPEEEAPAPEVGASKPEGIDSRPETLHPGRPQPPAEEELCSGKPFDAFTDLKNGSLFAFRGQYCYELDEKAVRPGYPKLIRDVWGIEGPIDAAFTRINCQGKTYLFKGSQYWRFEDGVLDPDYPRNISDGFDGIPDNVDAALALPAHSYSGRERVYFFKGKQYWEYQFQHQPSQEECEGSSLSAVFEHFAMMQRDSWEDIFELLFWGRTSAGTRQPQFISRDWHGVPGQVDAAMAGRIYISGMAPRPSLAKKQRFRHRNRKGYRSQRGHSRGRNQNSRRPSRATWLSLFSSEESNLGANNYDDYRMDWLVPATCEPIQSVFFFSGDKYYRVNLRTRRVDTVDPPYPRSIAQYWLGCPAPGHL
Sequence of UniProt Q9NQZ2 (Q9NQZ2 whole entry, looked up): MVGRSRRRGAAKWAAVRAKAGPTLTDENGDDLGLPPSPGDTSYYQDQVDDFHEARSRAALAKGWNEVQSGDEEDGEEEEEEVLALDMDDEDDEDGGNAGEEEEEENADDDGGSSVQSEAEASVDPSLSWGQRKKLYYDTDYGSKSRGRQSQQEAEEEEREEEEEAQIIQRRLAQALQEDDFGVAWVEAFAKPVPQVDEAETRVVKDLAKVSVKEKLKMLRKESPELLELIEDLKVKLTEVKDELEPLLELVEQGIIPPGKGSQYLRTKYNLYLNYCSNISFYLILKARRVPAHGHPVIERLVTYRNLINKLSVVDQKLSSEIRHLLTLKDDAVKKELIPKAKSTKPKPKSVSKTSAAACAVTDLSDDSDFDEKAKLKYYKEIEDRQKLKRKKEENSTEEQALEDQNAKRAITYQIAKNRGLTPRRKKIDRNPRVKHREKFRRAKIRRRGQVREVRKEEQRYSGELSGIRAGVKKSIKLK
Sequence of UniProt Q9H3U1 (Q9H3U1 whole entry, looked up): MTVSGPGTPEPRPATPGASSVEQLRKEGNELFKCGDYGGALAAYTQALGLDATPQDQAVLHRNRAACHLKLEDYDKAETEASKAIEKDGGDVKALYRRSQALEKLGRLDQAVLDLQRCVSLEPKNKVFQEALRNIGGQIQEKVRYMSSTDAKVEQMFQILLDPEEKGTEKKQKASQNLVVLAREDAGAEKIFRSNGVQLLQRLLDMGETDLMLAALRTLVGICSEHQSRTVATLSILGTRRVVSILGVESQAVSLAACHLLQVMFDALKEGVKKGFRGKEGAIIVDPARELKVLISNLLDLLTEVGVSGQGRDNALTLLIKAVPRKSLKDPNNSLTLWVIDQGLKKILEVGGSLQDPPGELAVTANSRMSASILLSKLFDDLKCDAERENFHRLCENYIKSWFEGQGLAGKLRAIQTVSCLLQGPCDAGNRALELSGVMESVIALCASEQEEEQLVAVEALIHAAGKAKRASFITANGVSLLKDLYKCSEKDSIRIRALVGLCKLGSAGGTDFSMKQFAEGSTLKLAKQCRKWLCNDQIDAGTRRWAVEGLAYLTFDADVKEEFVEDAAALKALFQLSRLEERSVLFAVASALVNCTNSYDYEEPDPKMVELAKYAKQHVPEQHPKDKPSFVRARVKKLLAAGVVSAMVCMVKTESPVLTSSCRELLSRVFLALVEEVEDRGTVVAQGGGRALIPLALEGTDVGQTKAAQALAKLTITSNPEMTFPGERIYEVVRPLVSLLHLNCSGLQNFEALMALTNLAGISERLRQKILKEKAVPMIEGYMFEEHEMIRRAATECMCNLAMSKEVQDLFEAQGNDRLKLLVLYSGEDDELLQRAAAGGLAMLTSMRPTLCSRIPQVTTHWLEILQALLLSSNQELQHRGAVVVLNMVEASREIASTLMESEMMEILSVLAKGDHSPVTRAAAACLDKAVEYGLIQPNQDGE
Sequence of UniProt Q96NC0 (Q96NC0 whole entry, looked up): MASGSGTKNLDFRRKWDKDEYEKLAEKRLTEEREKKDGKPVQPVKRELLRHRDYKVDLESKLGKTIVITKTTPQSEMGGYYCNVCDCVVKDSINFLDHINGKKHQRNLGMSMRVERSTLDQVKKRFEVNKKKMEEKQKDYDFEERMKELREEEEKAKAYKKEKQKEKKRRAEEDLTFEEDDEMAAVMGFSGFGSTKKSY
Sequence of UniProt Q86U90 (Q86U90 whole entry, looked up): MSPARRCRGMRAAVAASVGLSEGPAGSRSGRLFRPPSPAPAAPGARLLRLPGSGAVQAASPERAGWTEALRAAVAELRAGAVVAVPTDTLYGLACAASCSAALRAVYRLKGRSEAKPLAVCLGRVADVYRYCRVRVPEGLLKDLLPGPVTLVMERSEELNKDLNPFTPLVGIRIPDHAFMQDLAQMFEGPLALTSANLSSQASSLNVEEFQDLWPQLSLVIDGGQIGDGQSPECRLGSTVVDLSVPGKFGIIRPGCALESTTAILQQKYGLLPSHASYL
Sequence of UniProt O00258 (O00258 whole entry, looked up): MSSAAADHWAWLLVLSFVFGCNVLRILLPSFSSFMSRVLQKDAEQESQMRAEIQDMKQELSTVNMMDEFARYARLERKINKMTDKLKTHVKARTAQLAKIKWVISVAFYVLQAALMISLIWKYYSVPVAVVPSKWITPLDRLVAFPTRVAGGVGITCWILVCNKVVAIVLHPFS

Target	log2 fold change (lapatinib)	log2 fold change (pictilisib)	log2 fold change (crizotinib)	log2 fold change [1]	log2 fold change (duvelisib)	log2 fold change (gandotinib)	log2 fold change (tozasertib)	log2 fold change (doramapimod)	log2 fold change (bafetinib)	log2 fold change [2]	log2 fold change (nilotinib)	log2 fold change [3]	log2 fold change (dasatinib)	log2 fold change [4]	log2 fold change [5]	log2 fold change (quisinostat)	log2 fold change (tipifarnib)	log2 fold change [6]	log2 fold change [7]	log2 fold change [8]
WIPI1 (UniProt Q5MNZ9)	-0.021	-0.003	0.058	-0.013	-0.014	0.017	0.039	-0.013	-0.038	-0.038	0.011	-0.198	0.06	0.314 (active)	-0.028	0.013	0.003	-0.011	0.009	0.011
ZNHIT6 (UniProt Q9NWK9)	0.042	0.006	-0.006	0.061	-0.002	0.008	-0.029	-0.024	-0.026	-0.004	-0.023	0	-0.037	-0.005	0.004	-0.04	0.014	0.087	0.028	-0.022
YRDC (UniProt Q86U90)	-0.028	-0.038	-0.047	-0.039	0.018	0.055	0.027	0.035	0.022	0.01	0	0.021	0.022	0.018	-0.019	-0.019	0.008	-0.004	0.01	-0.003
ZNF598 isoform 3 (UniProt Q86UK7)	0.027	0.005	0.006	-0.01	-0.01	0.023	0.048	0.024	-0.012	0.015	-0.004	-0.022	-0.063	0.031	0.032	-0.023	-0.019	0.01	0.011	0.029
UTP3 (UniProt Q9NQZ2)	0.002	-0.031	-0.094	-0.008	0.031	-0.007	-0.027	0.066	-0.061	0.029	-0.106	0.008	-0.048	-0.054	-0.023	0.014	0.051	0.065	0.002	0
ZC3HC1 (UniProt Q86WB0)	0.042	0.001	0.023	0.222 (active)	0.013	-0.082	-0.036	0.025	-0.019	-0.094	-0.013	-0.005	0.029	0.007	-0.009	-0.033	-0.03	0.025	0.017	0.024
ZMAT2 (UniProt Q96NC0)	0.006	0.003	-0.005	0.02	-0.034	-0.035	-0.028	0.042	0.053	-0.043	-0.014	0.037	0.022	0.027	0.033	-0.066	-0.013	-0.044	0.002	-0.03
USP16 (UniProt Q9Y5T5)	0.003	-0.049	-0.018	0.003	0.049	-0.039	0.006	-0.017	-0.037	0.035	0.016	0.005	0.053	0.014	0.041	-0.014	0.016	0.011	0.023	0.012
VPS18 (UniProt Q9P253)	0.009	-0.017	-0.049	-0.056	-0.04	-0.032	-0.003	-0.004	-0.06	0.047	-0.013	-0.029	-0.016	0.003	-0.005	-0.018	-0.05	0.029	0.01	-0.019
VPS4A (UniProt Q9UN37)	0.003	-0.034	-0.034	-0.042	-0.012	-0.066	0.007	0.038	0.004	0.056	-0.011	0.008	-0.075	0.002	0.056	-0.027	0.023	0.019	0.004	-0.011
USP48 (UniProt Q86UV5)	-0.05	0.037	0.13	-0.577 (active)	-0.022	0.068	0.035	-0.181	-0.134	0.182	-0.016	-0.045	-0.016	-0.032	0.005	0.19	0.033	-0.077	0.005	-0.012
WRB (UniProt O00258)	-0.067	-0.118	0.034	-0.138	0.006	0.348 (active)	-0.033	-0.074	-0.017	0.339	0.06	-0.017	-0.014	0.183	0.082	0.015	-0.044	-0.005	0.071	0.024
VTN (UniProt P04004)	-0.057	0.026	0.019	-0.384 (active)	0.018	0.164	-0.006	-0.023	-0.054	0.148	0.04	0.064	0.019	-0.102	0	0.022	-0.092	0.006	-0.063	-0.03
UNC45A (UniProt Q9H3U1)	-0.006	-0.026	-0.045	0.019	-0.003	-0.111	0	0.027	-0.018	0.021	-0.007	0.003	-0.051	0.018	0.016	-0.047	-0.015	0.03	0.016	-0.001
VPS35L (UniProt Q7Z3J2)	-0.016	-0.003	-0.028	-0.025	0.02	-0.029	0.026	0.02	-0.052	0.065	-0.019	-0.006	-0.088	0.022	0.008	-0.046	0.03	0.043	0.001	-0.044
VAV1 (UniProt P15498)	0	0.012	-0.059	-0.057	0.071	-0.02	0.011	-0.044	-0.087	0.066	0.022	-0.031	0.007	0.009	0.04	0.022	0	-0.018	0.007	-0.054
